The list shows a part of the results.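 The calls were made as follows: active = mean activity change at or below -40% when tested at 20 µM; inactive = the rest.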
Experiment: Rh110 fluorescence interference by putative Apaf-1 activators, confirmation, artefact control for Apaf-1 activator project, biochemical, 20 µM (AID 504616)
Conditions: quenched caspase reaction, Ex480/Em540, at 20 µM

Fluorescence interference (activity change), inactive:
Brc1ccc(/C=N/N2CCN(C3c4ccccc4-c4ccccc43)CC2)s1 -2.39%
Cc1ccc(S(=O)(=O)c2c(N)n(C)c3nc4ccccc4nc23)cc1 -4.76%
COc1ccc(OCCCC(=O)NCCc2ccccc2)cc1 3.73%
CC(=O)NC(=S)NNC(=O)c1ccc(Br)cc1 -5.11%
CCOCCCNC(=O)c1c[nH]c2cc(C)ccc2c1=O 8.21%
O=C(Nc1ccccc1F)c1ccccc1-c1ccccc1 6.9%
O=C(CN1C(=O)C2C3C=CC(C3)C2C1=O)NCCc1ccccc1Cl (stereo unspecified) -3.43%
O=C(Nc1cccc(C(F)(F)F)c1)c1cnccn1 0.73%
CCOCCc1c(O)nc(SCC(=O)NCc2ccco2)[nH]c1=O -8.32%
CC1COc2ccccc2N1C(=O)c1cccnc1Cl (stereo unspecified) 0.54%
CC(=O)CCC(=O)c1ccc2ccccc2c1 15%
CC(C)N1CCC(NC(=O)Nc2ccccc2)CC1 -6.69%
COc1ccc2c(c1)CCNC2Cc1ccc(OC)c(O)c1 (stereo unspecified) -0.08%
O=C(CCc1ccccc1)NNC(=O)c1ccc(Br)cc1 -7.61%
CCOc1ccc(N=C2NC(=O)S/C2=C\c2ccc(O)cc2)cc1 -1.26%
COc1cccc(C(=O)Nc2ccc(N3CCCC3)cc2)c1 2.88%
C=C(C)C(=O)Nc1cccc(C2=NOC3(C2)C[C@H](C(N)=O)N(C(=O)C(c2ccccc2)c2ccccc2)C3)c1 (stereo partly specified) 7%
CCCC(=O)Nc1nc2ccc(NC(=O)c3c(F)c(F)c(OC)c(F)c3F)cc2s1 7.74%
C=CCNC(=O)c1ccc(C)c(Br)c1 10.4%
COc1ccc(C2CC(c3ccccc3)Nc3ncnn32)cc1 (stereo unspecified) -9.02%
O=[N+]([O-])c1ccc2nc(-c3ccccn3)[nH]c2c1 5.13%

Source: PubChem BioAssay AID504616 (Sanford-Burnham Center for Chemical Genomics, 2011)
